Data as given in PubChem BioAssay AID1159580 (chemical genetic matrix, 2015).
Out of some 5,500 compounds screened, about 2,000 (36%) were called active. About 18% were inconclusive and are not listed. Rule as the data show it: active = normalized growth mostly below about 0.91 (no sharp cut-off); inconclusive = no clear call, values can overlap the other calls; inactive = mostly above about 0.92. Some of the results follow.

Experiment: chemical genetic growth profiling, strain panel (AID 1159580);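 also: tested at 20 µM; growth read once vehicle control cultures reached saturation at 30 °C; 1 = growth at the plate median or of vehicle wells; lower values mean less growth of the strain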
Settings: growth OD

Measured: normalized growth

CC1=C2[C@](C)(C=CC1=O)C[C@H](O)[C@H]1[C@H](C)C(=O)O[C@]21C
inactive: S. cerevisiae deletion strains, locus YAL013W, strain DEP1, active compounds read low 1.01 | S. cerevisiae deletion strains, locus YBR021W, strain FUR4, active compounds read low 1 | S. cerevisiae deletion strains, locus YBR229C, strain ROT2, active compounds read low 1.01 | S. cerevisiae deletion strains, locus YCL029C, strain bik1, active compounds read low 1.03 | S. cerevisiae deletion strains, locus YDL035C, strain GPR1, active compounds read low 1.02 | S. cerevisiae deletion strains, locus YDL074C, strain BRE1, active compounds read low 1.01 | S. cerevisiae deletion strains, locus YDL101C, strain DUN1, active compounds read low 1.02 | S. cerevisiae deletion strains, locus YDL134C, strain PPH21, active compounds read low 1.01 | S. cerevisiae deletion strains, locus YDL185W, strain tfp1, active compounds read low 1.03 | S. cerevisiae deletion strains, locus YDL192W, strain arf1, active compounds read low 1.04 | S. cerevisiae deletion strains, locus YDR101C, strain arx1, active compounds read low 1.01 | S. cerevisiae deletion strains, locus YDR150W, strain NUM1, active compounds read low 1.01 | S. cerevisiae deletion strains, locus YDR162C, strain NBP2, active compounds read low 1.03 | S. cerevisiae deletion strains, locus YDR318W, strain mcm21, active compounds read low 1.03 | S. cerevisiae deletion strains, locus YDR388W, active compounds read low 1.02 | S. cerevisiae deletion strains, locus YDR502C, strain sam2, active compounds read low 1.03 | S. cerevisiae deletion strains, locus YEL061C, strain CIN8, active compounds read low 1.01 | S. cerevisiae deletion strains, locus YER110C, active compounds read low 1.03 | S. cerevisiae deletion strains, locus YER155C, strain BEM2, active compounds read low 1.01 | S. cerevisiae deletion strains, locus YER167W, strain BCK2, active compounds read low 1.02 | S. cerevisiae deletion strains, locus YGL078C, strain dbp3, active compounds read low 1.04 | S. cerevisiae deletion strains, locus YGL086W, strain mad1, active compounds read low 1.02 | S. cerevisiae deletion strains, locus YGL248W, strain PDE1, active compounds read low 1.01 | S. cerevisiae deletion strains, locus YGR078C, strain PAC10, active compounds read low 1.01 | S. cerevisiae deletion strains, locus YGR135W, strain pre9, active compounds read low 1.01 | S. cerevisiae deletion strains, locus YGR229C, strain SMI1, active compounds read low 1.01 | S. cerevisiae deletion strains, locus YGR252W, strain gcn5, active compounds read low 1.07 | S. cerevisiae deletion strains, locus YHR030C, strain SLT2, active compounds read low 1.01 | S. cerevisiae deletion strains, locus YHR079C, strain IRE1 (second series), active compounds read low 1.03 | S. cerevisiae deletion strains, locus YHR094C, strain hxt1, active compounds read low 1.03 | S. cerevisiae deletion strains, locus YHR129C, strain ARP1, active compounds read low 1.01 | S. cerevisiae deletion strains, locus YHR200W, strain rpn10, active compounds read low 1.03 | S. cerevisiae deletion strains, locus YIL066C, strain RNR3, active compounds read low 1.03 | S. cerevisiae deletion strains, locus YIL073C, strain SPO22, active compounds read low 1.1 | S. cerevisiae deletion strains, locus YIL125W, strain kgd1, active compounds read low 1.03 | S. cerevisiae deletion strains, locus YIR030C, strain dcg1, active compounds read low 1.02 | S. cerevisiae deletion strains, locus YJL095W, strain BCK1, active compounds read low 1.01 | S. cerevisiae deletion strains, locus YJL134W, strain LCB3, active compounds read low 1 | S. cerevisiae deletion strains, locus YJL168C, strain set2, active compounds read low 1.03 | S. cerevisiae deletion strains, locus YJL187C, strain SWE1 (second series), active compounds read low 1.01 | S. cerevisiae deletion strains, locus YJR043C, strain POL32, active compounds read low 1.02 | S. cerevisiae deletion strains, locus YJR075W, strain HOC1, active compounds read low 1.02 | S. cerevisiae deletion strains, locus YKL009W, strain mrt4, active compounds read low 1.04 | S. cerevisiae deletion strains, locus YKL068W, active compounds read low 1.04 | S. cerevisiae deletion strains, locus YKL085W, strain MDH1 (second series), active compounds read low 1.02 | S. cerevisiae deletion strains, locus YKL085W, strain MDH1, active compounds read low 1.02 | S. cerevisiae deletion strains, locus YKL190W, strain CNB1, active compounds read low 1.01 | S. cerevisiae deletion strains, locus YKR001C, strain vps1, active compounds read low 1.03 | S. cerevisiae deletion strains, locus YLR039C, strain RIC1, active compounds read low 1.07 | S. cerevisiae deletion strains, locus YLR058C, strain SHM2, active compounds read low 1.02 | S. cerevisiae deletion strains, locus YLR102C, strain apc9, active compounds read low 1.02 | S. cerevisiae deletion strains, locus YLR262C, strain YPT6, active compounds read low 1.05 | S. cerevisiae deletion strains, locus YLR268W, strain sec22, active compounds read low 1.02 | S. cerevisiae deletion strains, locus YLR330W, strain CHS5, active compounds read low 1.01 | S. cerevisiae deletion strains, locus YLR342W, strain FKS1 (second series), active compounds read low 1.02 | S. cerevisiae deletion strains, locus YLR371W, strain rom2, active compounds read low 1.03 | S. cerevisiae deletion strains, locus YLR418C, strain cdc73, active compounds read low 1.04 | S. cerevisiae deletion strains, locus YML016C, strain PPZ1, active compounds read low 1.01 | S. cerevisiae deletion strains, locus YML032C, strain rad52, active compounds read low 1.05 | S. cerevisiae deletion strains, locus YML124C, strain tub3, active compounds read low 1.03 | S. cerevisiae deletion strains, locus YMR078C, strain ctf18, active compounds read low 1.04 | S. cerevisiae deletion strains, locus YMR223W, strain ubp8, active compounds read low 1.04 | S. cerevisiae deletion strains, locus YMR263W, strain SAP30, active compounds read low 1 | S. cerevisiae deletion strains, locus YMR307W, strain GAS1, active compounds read low 1.08 | S. cerevisiae deletion strains, locus YNL067W, strain RPL9B, active compounds read low 1.01 | S. cerevisiae deletion strains, locus YNL128W, strain TEP1, active compounds read low 1.02 | S. cerevisiae deletion strains, locus YNL153C, strain GIM3, active compounds read low 0.999 | S. cerevisiae deletion strains, locus YNL233W, strain BNI4, active compounds read low 1.01 | S. cerevisiae deletion strains, locus YNL250W, strain rad50, active compounds read low 1.06 | S. cerevisiae deletion strains, locus YNL271C, strain bni1, active compounds read low 1.03 | S. cerevisiae deletion strains, locus YNL298W, strain CLA4, active compounds read low 1.03 | S. cerevisiae deletion strains, locus YNL307C, strain MCK1, active compounds read low 1.04 | S. cerevisiae deletion strains, locus YNL322C, strain KRE1, active compounds read low 1.02 | S. cerevisiae deletion strains, locus YNR052C, strain pop2, active compounds read low 1.04 | S. cerevisiae deletion strains, locus YOL006C, strain TOP1, active compounds read low 1.03 | S. cerevisiae deletion strains, locus YOL012C, strain htz1 0.937 | S. cerevisiae deletion strains, locus YOL147C, strain pex11, active compounds read low 1.03 | S. cerevisiae deletion strains, locus YOR061W, strain CKA2, active compounds read low 1.01 | S. cerevisiae deletion strains, locus YOR069W, strain VPS5, active compounds read low 1 | S. cerevisiae deletion strains, locus YOR136W, strain idh2, active compounds read low 1.03 | S. cerevisiae deletion strains, locus YOR144C, strain elg1, active compounds read low 1.02 | S. cerevisiae deletion strains, locus YOR184W, strain ser1, active compounds read low 1.04 | S. cerevisiae deletion strains, locus YOR316C, strain cot1, active compounds read low 1.02 | S. cerevisiae deletion strains, locus YPL055C, strain LGE1, active compounds read low 1.03 | S. cerevisiae deletion strains, locus YPL241C, strain CIN2, active compounds read low 1.01 | S. cerevisiae deletion strains, locus YPR119W, strain clb2, active compounds read low 1.03 | S. cerevisiae deletion strains, locus YPR141C, strain kar3, active compounds read low 1.04 | S. cerevisiae deletion strains, locus YPR163C, strain tif3, active compounds read low 1.02 | S. cerevisiae deletion strains, locus YPR167C, strain met16, active compounds read low 1.02 | S. cerevisiae deletion strains, strain wtn01, active compounds read low 1 | S. cerevisiae strains, strain wild type, active compounds read low 1.02
